Compounds without any hit were thinned out: in the full panel of roughly 83,000, 20% have a hit.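 Negative percent growth values reflect cell death: -40 means 40% of the cells present at the start died, and -100 means all died.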 A number with no mark means an inactive call. The source made the active and inactive calls. Rule for the calls: active = growth percent below 10; inactive = the rest.
What was measured:
Assay in all cases: NCI-60 one-dose screen, 48 h (100 = growth as untreated, 0 = no growth, -100 = all killed)
Settings in all cases: 10 µM unless noted
T-47D breast = test system: T-47D breast
BT-549 breast = test system: BT-549 breast
MDA-MB-435 melanoma = test system: MDA-MB-435 melanoma
SW-620 colon = test system: SW-620 colon
MCF7 breast = test system: MCF7 breast
HCT-116 colon = test system: HCT-116 colon
HCC-2998 colon = test system: HCC-2998 colon
KM12 colon = test system: KM12 colon

SMILES | growth (T-47D breast) | growth (BT-549 breast) | growth (MDA-MB-435 melanoma) | growth (SW-620 colon) | growth (MCF7 breast) | growth (HCT-116 colon) | growth (HCC-2998 colon) | growth (KM12 colon)
CN1CCN(c2ccc(NC(=O)Nc3ccc4c(ccn4-c4cccc(C(N)=O)n4)c3)cc2C(F)(F)F)CC1 | 80.6% | 89.9% | -45.2% (active) | -10.5% (active) | 10.7% | 12.3% | 63.4% | 22%
Cc1csc(Nc2cccc(Nc3nc(C)cs3)c2)n1 | 36.1% | 73.7% | 82.1% | 88.6% | 73.3% | 56.5% | 90.3% | 87.8%
COC(=O)c1nc(-c2ccc(C)cc2)oc1S(=O)(=O)N1CCN(c2oc(-c3ccccc3)nc2C#N)CC1 | 111% | 99.7% | 102% | 99.5% | 80.6% | 92.8% | 113% | 101%
CCN(CC)CCCC(C)NCC(=O)NC(c1ccc2c(c1)OCO2)c1cc(Cl)c2cccnc2c1O (stereo not given) | 40.1% | 79% | 8.56% (active) | 24.2% | 7.35% (active) | 7.29% (active) | -11.4% (active) | 9.46% (active)
CN1CCN(c2ccc3c(c2)nc(NNC(=O)c2ccncn2)c2cccn23)CC1 | 32.7% | 45.2% | 27.5% | 22.8% | 17.6% | 23.6% | 22.3% | 17.4%
COc1cc(OC)c(S(N)(=O)=O)cc1C(=O)/C=C/c1ccccc1 | 13.6% | 16.7% | 9.57% (active) | 3.85% (active) | 10.9% | 11.7% | 22.3% | 3.96% (active)
COCCC[C@H]1O[C@@](O)([C@H](C)[C@@H]2CC(OC)C(O)/C=C(C)/C=C(C)/C=C(\C)C(OC3O[C@@H](C)[C@H](O)C(O)[C@@H]3O)C(C)/C=C(C)/C=C(OC)/C=C(\C)C(=O)O2)C(OC)C(O)[C@]1(C)O[C@H]1C[C@@H](O)[C@H](O[C@H]2C[C@](C)(O)[C@H](O)C(C)O2)C(C)O1 (stereo not given in full) | 24.6% | 28.7% | 54.9% | 76.4% | 22.4% | 48.2% | 56.4% | 66.5%
CCOC(=O)c1nn(-c2ccc(C)cc2)c(=O)c2c(N)c(C#N)c(-c3ccc(OC)cc3)cc12 | 102% | 130% | 106% | 94.4% | 95.5% | 99.4% | 110% | 95.5%
COc1ccc2c(ccn2C(=O)N2c3ccccc3Sc3ccccc32)c1 | 23% | 34.3% | -18.9% (active) | 16.8% | 29.6% | 31.6% | 48.9% | 24.2%
COc1ccc(-c2nnc(SCc3ccc(O)c4ncccc34)n2-c2ccccc2)cc1 | 18.9% | 19.7% | 14.3% | 12.7% | 5.08% (active) | 7.39% (active) | 31.9% | 15.6%
C=CCn1c(SCC(=O)Nc2cccc(C(=O)/C=C/c3ccccc3)c2)nc2ccccc2c1=O | 78.4% | 107% | 82.9% | 12.2% | 18.3% | -3.91% (active) | 96% | 57.5%
CN1CCN(c2ccc(C(=O)/C=C/c3ccc(Cl)c(C(F)(F)F)c3)cc2)CC1 | 29.6% | 109% | 13.7% | 1.29% (active) | 7.85% (active) | 16.1% | 33.7% | 27.3%
CCCCCCNC(=O)Oc1ccc(/C(=C(\C)c2ccc(Cl)cc2)c2ccc(OCCN(C)C)cc2)cc1 | 54.8% | 77.4% | 85.3% | 21.3% | 10.8% | 18.7% | 71.4% | 83.1%
NNC(=O)c1sc2nc(-c3cnccn3)cc(-c3cccs3)c2c1N | 86.4% | 101% | 100% | 110% | 84.6% | 99.3% | 100% | 92.6%
O=C(Nc1cccc(Cl)c1)Nc1nc2ccc(-c3cccc4ccccc34)cc2s1 | 11.2% | 102% | 54.3% | 43.7% | 58.3% | 27% | 57.3% | 23%
COc1ccc(Cn2cc3c(c2-c2ccccc2)CCCc2cnoc2-3)cc1 | 56.4% | 77.3% | -11.2% (active) | 28.2% | 22.9% | 28.8% | 87.9% | 32%
Cc1cc2nc(C(Cl)Cl)nc(-c3ccco3)n2n1 | 79.2% | 93.3% | 89.4% | 54.1% | 46% | 74% | 58.7% | 25.4%
CS(=O)c1nccc(-c2c(-c3ccc(F)c(OCCc4ccccc4)c3)nc3sccn23)n1 (stereo not given) | 15.2% | 120% | 111% | 80.5% | -1.77% (active) | 63.2% | 58.6% | 89.2%
O=C1c2c(c3c4cc(O)ccc4oc3c3[nH]c4ccccc4c23)C(=O)N1O | -17% (active) | -9.43% (active) | -13.8% (active) | 4.5% (active) | 6.15% (active) | -45.8% (active) | 34.6% | -17.2% (active)
C/C(=C(/c1ccc(O)cc1)c1ccc(OCCN2CCCCCC2)cc1)c1ccccc1 | 20.5% | 61.1% | 52.4% | -52.6% (active) | 10.2% | 28.2% | 34.8% | 43.2%
Oc1ccccc1/C=N/Nc1nc(N/N=C/c2ccccc2O)nc(N2CCOCC2)n1 | 46.1% | 76.3% | 58.9% | 38.5% | 40% | 19.2% | 58.9% | 52.7%
N#C/C(=C\c1ccc2ccccc2c1)C(=O)Nc1sc2c(c1C#N)CCC2 | 87.5% | 94.6% | 107% | 111% | 94.8% | 106% | 113% | 101%
CC1CCc2c(sc3nc(SCC(=O)N/N=C/c4cccc(O)c4O)n(-c4ccccc4)c(=O)c23)C1 (stereo not given) | 74.5% | 127% | 88.4% | 85.4% | 88.3% | 85.8% | 104% | 88.9%
COc1cc(NC2=C(Cl)C(=O)c3nc(C)ccc3C2=O)cc(OC)c1 | -56% (active) | 24.1% | -87.4% (active) | -90.2% (active) | -51.7% (active) | -97.8% (active) | 14.4% | 39.3%
O=C(NCCCNc1cc(-c2cn(-c3ccccc3)nc2-c2cccc(O)c2)ccn1)Nc1cccc(C(F)(F)F)c1 | 39.2% | 68.8% | 31.7% | 12.4% | 23.7% | 23.1% | -34.7% (active) | 10.7%
N#C/C(=C\c1ccc(-c2ccc(F)cc2)o1)C(=O)Nc1ncc(Cc2ccc(Cl)cc2Cl)s1 | -5.01% (active) | -15.8% (active) | -20.4% (active) | -67.1% (active) | -5.46% (active) | -61.4% (active) | 79.8% | 13.4%
O=C1[C@H]2Cc3c([nH]c4ccccc34)[C@@H](c3ccc(Cl)cc3)N2C(=O)CN1C1CCN(Cc2c(Cl)cccc2Cl)CC1 | 84.8% | 97.2% | 97.1% | 106% | 87% | 87.9% | 101% | 87.9%
N#Cc1c(NC(=O)c2ccccc2C(F)(F)F)sc2c1CCC(=O)C2 | 1.79% (active) | 11.7% | 0.916% (active) | 3.92% (active) | 3.89% (active) | 8.03% (active) | 27.6% | 5.98% (active)
COc1ccc(-c2cc(-c3ccc(Cl)cc3)nc3nc(N)nn23)cc1 | 91.4% | 92.3% | 102% | 104% | 89.9% | 98.8% | 100% | 99.7%
O=C(CSc1ccc(-c2nc3ccccc3[nH]2)cn1)N1CCN(c2ccccc2F)CC1 | 16.7% | 27.8% | 53.9% | 106% | 55.7% | 68.1% | 96.5% | 68.8%

— PubChem BioAssay (NCI)
